Reference: PubChem BioAssay AID504465 (National Center for Advancing Translational Sciences (NCATS), 2011)
The campaign covered roughly 2,100 compounds. About 210 (10%) were called active. Not shown: some 53% with an inconclusive outcome. The list shows a part of the results. Unmarked numbers belong to inactive results. Calls follow the shape of the dose curve; as a rule, active = well fitted inhibition curve with a large enough effect; inconclusive = small, poorly fitted or top-dose-only effect, or effect the other way; inactive = no such curve, though single readings can be large or run the other way.

test: IN Cell qHTS Assay for Inhibitors of the mTORC1 Signaling Pathway in MEF (Tsc2-/-, p53-/-) Cells: Sytravon; settings: phospho-rpS6 immunofluorescence, 24 h; series mostly up to 38.3 µM; activity, negative = inhibition: at the top concentration; also: nearly all actives have a fitted effect of over 60% in size
Summary of the method: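 Immunofluorescence of rpS6 phosphorylation (Ser235/236) in mouse embryonic fibroblasts lacking Tsc2 and p53, after 24 h compound exposure; Hoechst-normalized signal imaged, each well scored as % active cells relative to rapamycin (7.5 nM) and DMSO controls.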
Potency is read from the fitted curve at half-maximal effect.

With `CCCCN(C)CC(O)Cn1cc(/C=C/C(=O)c2ccc(Br)cc2)c2ccccc21` (stereo not given) as the compound, how does the “activity, negative = inhibition” value read?
Its value is -16.9%.

For `CCCc1cc(N2CCN(c3ccccc3)CC2)n2cnnc2n1`, which “activity, negative = inhibition” value is on record?
The value was -1.92%.

For `CCN1CCc2c(sc(NC(=O)c3ccc(S(=O)(=O)N4CCCC(C)C4)cc3)c2C(=O)OC)C1` (stereo not given), which “activity, negative = inhibition” value is on record?
The value was 6.25%.

Which “activity, negative = inhibition” value does the source give for `O=C(Cn1c(=O)oc2cc(S(=O)(=O)NCc3ccccc3)ccc21)NCc1ccc(Cl)cc1` here?
Its value is 0%.

With `Cc1ccc(NC(=O)c2c(C)oc3ccc(O)c(CN4CCCCCC4)c23)c(C)c1` as the compound, how does the “activity, negative = inhibition” value read?
Its value is 1.43%.

With `COc1ccc2nc(NC(=O)c3nc(S(=O)(=O)Cc4ccccc4)ncc3Cl)sc2c1` as the compound, how does the Potency read?
Its Potency is 5.85 µM (active).

Which “activity, negative = inhibition” value does the source give for `Cc1cccc(C)c1NC(=O)c1cc(S(=O)(=O)N2CCCc3ccccc32)ccc1F` here?
The value was 6.25%.

With `COc1ccccc1NCc1cccn1-c1nnc(N2CCOCC2)s1` as the compound, how does the “activity, negative = inhibition” value read?
The value was -15%.

Which “activity, negative = inhibition” value does the source give for `O=S(=O)(c1ccccc1F)N1CCC(Oc2ccc(-n3cnnn3)cc2)CC1` here?
Its value is 1.79%.

Which Potency does the source give for `COc1ccc(OC)c2sc(N(CCCN(C)C)C(=O)c3ccco3)nc12` here?
The Potency was 14.7 µM (active).

Which “activity, negative = inhibition” value does the source give for `CCOCc1cc(CN2CCN(c3cccc(C(F)(F)F)c3)CC2)c(O)c2ncccc12` here?
Its value is -28%.

Which Potency does the source give for `COc1ccc(/C=C/C(=O)Nc2ccc3nc4c(c(Nc5ccc(OC)c(OC)c5)c3c2)CCCC4)cc1` here?
Its Potency is 3.69 µM (active).

With `Cc1cccc(NC(=O)c2ccc(F)c(S(=O)(=O)NCc3ccc4c(c3)OCO4)c2)c1` as the compound, how does the “activity, negative = inhibition” value read?
The value was 6.25%.

For `COc1ccc2nc(C)cc(Nc3ccc(Cl)c(Cl)c3)c2c1`, which Potency is on record?
The Potency was 13.1 µM (active).

With `CCCCN1C(=O)c2[nH]nc(-c3ccccc3O)c2C1c1cccc(OCc2ccccc2)c1` (stereo not given) as the compound, how does the Potency read?
The Potency was 20.7 µM (active).

With `CN1CCc2c(sc(NC(=O)CSc3ccc(F)cc3)c2-c2nc3ccccc3s2)C1` as the compound, how does the “activity, negative = inhibition” value read?
The value was -2.19%.

With `Cc1cc(C)c(NS(=O)(=O)c2ccc(-c3cnc(C4CC4)o3)cc2)c(C)c1` as the compound, how does the Potency read?
The Potency was 11.7 µM (active).

For `Cc1oc2ncnc(N3CCCCC3)c2c1C(=O)N1CCN(c2cccc(Cl)c2)CC1`, which “activity, negative = inhibition” value is on record?
The value was -0.832%.

With `O=C(Nc1cccs1)Nc1cc(C(F)(F)F)ccc1Cl` as the compound, how does the Potency read?
The Potency was 9.27 µM (active).

Which “activity, negative = inhibition” value does the source give for `Cc1cccc(Cn2c(CNC(=O)c3ccccc3)nc3ccccc32)c1` here?
The value was -18.5%.

With `CCS(=O)(=O)c1ncc(Cl)c(C(=O)NCc2ccccc2)n1` as the compound, how does the Potency read?
Its Potency is 3.29 µM (active).

For `Cc1ccc(CNCc2c(C(=O)O)n(Cc3ccc(C)cc3)c3cc(C)ccc23)cc1`, which “activity, negative = inhibition” value is on record?
Its value is -13.3%.

For `CCC(C)S(=O)(=O)c1oc(-c2cccs2)nc1S(=O)(=O)c1ccccc1` (stereo not given), which Potency is on record?
The Potency was 1.47 µM (active).

Which “activity, negative = inhibition” value does the source give for `Cc1cccc(-n2c(C)nc3cc(C(=O)NC4CCCCCC4)ccc32)c1` here?
Its value is 6.25%.

Which “activity, negative = inhibition” value does the source give for `CCCN1C(=O)C(O)(CC(=O)c2ccc(C(C)C)cc2)c2ccccc21` (stereo not given) here?
Its value is -15.2%.

With `CCCC(=O)C1=C(c2ccc(C)cc2)N(C(=O)CCC)n2cnnc2S1` as the compound, how does the “activity, negative = inhibition” value read?
The value was -8.15%.

Which Potency does the source give for `CCCCS(=O)(=O)c1oc(-c2cccs2)nc1S(=O)(=O)c1ccc(F)cc1` here?
The Potency was 3.69 µM (active).

Which “activity, negative = inhibition” value does the source give for `CCOc1ccc(/C=C/c2nc(C#N)c(NCCCN(C)C)o2)cc1` here?
Its value is -10.9%.

Which “activity, negative = inhibition” value does the source give for `Cn1ncc2c(NCc3cccc(Cl)c3)ncnc21` here?
Its value is 6.25%.

Which “activity, negative = inhibition” value does the source give for `Cn1cc(-c2cc3n(n2)CCC(=O)N3CC(=O)NCc2ccc(Cl)cc2)c2ccccc21` here?
The value was -1.06%.

For `COc1cccc(-n2ccnc2SCC(=O)Nc2nc3ccc(C)cc3s2)c1`, which “activity, negative = inhibition” value is on record?
The value was -25%.

For `COc1ccc(NC(=O)C2CCC(CNS(=O)(=O)c3ccc(Br)s3)CC2)cc1OC` (stereo not given), which “activity, negative = inhibition” value is on record?
Its value is -78.3%.

With `COc1ccc(Nc2cc(C(=O)NCCCN(C)Cc3ccccc3)c3ccccc3n2)cc1` as the compound, how does the “activity, negative = inhibition” value read?
The value was 0%.

For `CCOc1ccc(CCNC(=O)c2cc3c(-c4ccccc4F)nn(C)c3s2)cc1`, which “activity, negative = inhibition” value is on record?
The value was 19.4%.

Which “activity, negative = inhibition” value does the source give for `CN1CCc2c(sc(NC(=O)CSc3ccccc3)c2-c2nc3ccccc3s2)C1` here?
Its value is 0.735%.

Which “activity, negative = inhibition” value does the source give for `CCc1ccc(N=C2NC(=O)CC(C(=O)Nc3ccc(OC)cc3)S2)cc1` (stereo not given) here?
Its value is 15.4%.

With `Cc1cc2c(cc1C)NC(CC(=O)Nc1ccccc1)C(=O)N2` (stereo not given) as the compound, how does the “activity, negative = inhibition” value read?
Its value is -11.2%.

With `CC(C)(C)c1ccc(S(=O)(=O)NCc2ccc3c(c2)CCN3C(=O)c2ccccc2)cc1` as the compound, how does the “activity, negative = inhibition” value read?
Its value is 2.27%.

For `COc1cc(C2CC(=O)Nc3cc4c(cc32)OCCO4)cc(OC)c1O` (stereo not given), which “activity, negative = inhibition” value is on record?
Its value is 5.26%.

For `COc1cc(NC(=O)Cn2nc(C(F)(F)F)c3c2CCCC3)c(OC)cc1Cl`, which “activity, negative = inhibition” value is on record?
Its value is -24%.

With `Cn1nnnc1SCCCNCc1cccc(OCc2ccccc2Cl)c1` as the compound, how does the “activity, negative = inhibition” value read?
Its value is -25.9%.

For `Cc1n[nH]c(C)c1S(=O)(=O)N(CC(=O)Nc1ccc(C(F)(F)F)cc1)c1ccc(C(C)C)cc1`, which “activity, negative = inhibition” value is on record?
Its value is -100%.

With `c1ccc(CNc2ncnc3[nH]ncc23)cc1` as the compound, how does the “activity, negative = inhibition” value read?
Its value is 6.25%.

For `CCOc1ccccc1NC(=O)c1c(NCc2cccs2)sc2c1CCC(C)C2` (stereo not given), which “activity, negative = inhibition” value is on record?
The value was 0%.

Which “activity, negative = inhibition” value does the source give for `Cc1ccccc1Oc1nc2ccccn2c(=O)c1/C=C(\C#N)c1nc2ccccc2[nH]1` here?
Its value is 10.8%.

For `O=C(COc1ccc2oc3c(c2c1)CCCC3)Nc1cccc(Br)c1`, which “activity, negative = inhibition” value is on record?
The value was -25.2%.

For `C=CCc1cccc2cc(-c3nc4ccc(C)cc4[nH]3)c(=O)oc12`, which “activity, negative = inhibition” value is on record?
Its value is -4.54%.

For `CCOC(=O)c1cc(S(=O)(=O)NCc2ccc(OC)cc2)[nH]n1`, which “activity, negative = inhibition” value is on record?
Its value is -9.55%.

For `CCN(CC)CCn1c(=N)n(CC(O)COc2ccccc2C)c2ccccc21` (stereo not given), which Potency is on record?
The Potency was 5.85 µM (active).

With `Cc1ccc(-c2nnc(Nc3cccc(Cl)c3)c3ccccc23)cc1S(=O)(=O)N1CCN(C)CC1` as the compound, how does the Potency read?
Its Potency is 9.27 µM (active).
